Experimental data from the supplement of paper PMC6555819.

What follows are sequences tested on PPARg DBDmut IVT, anti-PPARg (DBD mutation: PPARg1 K132A/R137A, NR concentration 270 nM) (assay: PBM binding z-score (relative to random genomic background probes); higher = stronger binding; sequences stand for … in GC…GCGATTGACAGCGTAGAATGAAGG).
In short: (§1)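 Antibodies against each partner of ligand-free nuclear receptor dimers (one per run) detected binding on custom Agilent 4×180K protein-binding microarrays after 1 h incubation. The double-stranded probes had 34-nt variable regions carrying direct-repeat seeds, single-nucleotide variants, half-site ablations and random human genomic background sequences. Binding z-scores, from regression-normalized fluorescence, use the random background probes as reference.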

| Sequence | PBM binding z-score |
| --- | --- |
| CCTTCCGGGTCACGAGGTTATAGCACGACGAGCG | -0.0446 |
| TCTGCTAAGTCAACGATGGTCAGCTAATCTGCTA | -0.943 |
| TGAATGAGGTTATAAGATCAGAGAACGTTGCAAA | 0.498 |
| CCTGCTAGGTCAATGCTCAGCTAAAGCAGCTCGC | -0.86 |
| TCATATAGGTAATACAGGTGAAAGTCGGCATCTA | 1.86 |
| CCGACTGGGGCAAAGGTTACCCTACTCAGTACGA | -0.866 |
| AATACAGGGTCATCGTAGGCCAGAATACGCACAG | 0.878 |
| TCTCGGAGGACGCGAAAGGTCAGAGCTCGACATC | 0.428 |
| TCTGCTAGGGCAACGATGGTCAGCTAATCTGCTA | -1.01 |
| CCTTACGGGTCACTCCAGGTTATAGCTTCGGAGT | 0.163 |
| TCTAGCAGGCCAGAGTGTCACTCAAGAGGTACGG | -1.96 |
| CCTTACGGGTCACTGACAGGTTACAGCATTTGGA | -0.264 |
| ATATGTAGGTTAGCTGGGGTCAGTCAGACTAGGC | 1.83 |
| CCTACTGGGCCTAAAAGGTCATTGATGCCGATAA | -1.2 |
| CCTAGTTGGTCAAGGTTACACACGCTATAGGTAC | 1.66 |
| ATCGAAAGGTCGACGAGGTGAGTTTACACCGTTT | 0.288 |
| TCGCCTAGGTCATTGGGCCAGTATAGTACGCATC | -0.432 |
| CCTTACGGGTCAAGGTTAGAGCACGGGTGGTACG | 0.266 |
| TAGCCTAGGTCAATCAGGGGCCAGTATAGAAAGC | 0.00211 |
| TCCTATAGGTAAAAGGTGAAAGTCGGTGTGGTAA | 0.327 |

| Sequence | PBM binding z-score |
| --- | --- |
| ATATGGAGGTTACATCCGGGTCATTCAGGCTATG | 0.791 |
| TATACAGGGTCAAATGCCAGAGTACGAATGTCGA | 3.07 |
| TGAATGAGGTTAAAAGATCAGGGAACGTTGCAAA | 0.45 |
| TCTATTGGTTGATTAGGGCAACCGAAACAGCGGA | 0.647 |
| CCTTACGGGTCATGGTTATAGCACGGGTGGTACG | -0.548 |
| CCTAGTTGGTCAGGAGTTCACACACCGGATATGA | 0.284 |
| AATACAGGGTCTCTAGGCCAGAGTAGGTACGAAT | -0.134 |
| ACTAGCAGGCCTAGGGTCACTCAAGATTAGTCCG | -1.16 |
| TCTATTAGTTGATTAGGGCCACCGAAACAGCGGA | 0.609 |
| ACTAGTTGGTCAGGTGAGGTCACACACAATTCGG | 0.637 |
| ATACCAAGGTGATCGTGAGGTAGTTGATACTAAC | 0.92 |
| CCTAGTTGGTCAAGGTCAAACACGCTATAGGTAC | 1.42 |
| TAGCCTAGGTCAGATCGGGCTAGTATACGCTATA | -0.708 |
| TAGCCTAGGTGATTCAGGGGCCAGTATAGAAAGC | 0.314 |
| TCATATAGGTAACTGCTAGGTGAAAGTCCGATCT | 0.94 |
| TCAGACAGGTTAAGGTAACTCAGGTACGCAGTCG | 0.18 |
| TCTCGGAGGACACGAAAGTCAGAGCTTTCCAGAG | -0.594 |
| AATCCAGGGTCACTAGGCCAGAGTAGGTACGAAT | 1.11 |
| CGAACGAGCGCATGAGTTGATAGCAAATGCCGAT | -1.33 |
| GTACAAAGGTGAATAGGTCGTTGATGAGTAGGCG | 0.526 |

What follows are sequences tested on PPARg homodimer (NR concentration 180 nM) in the same assay as above.
In short: as §1

| Sequence | PBM binding z-score |
| --- | --- |
| CCTTCCGGGTCACGAGGTTATAGCACGACGAGCG | 2.53 |
| TCTGCTAAGTCAACGATGGTCAGCTAATCTGCTA | -1.18 |
| TGAATGAGGTTATAAGATCAGAGAACGTTGCAAA | 0.196 |
| CCTGCTAGGTCAATGCTCAGCTAAAGCAGCTCGC | 0.329 |
| TCATATAGGTAATACAGGTGAAAGTCGGCATCTA | 1.33 |
| CCGACTGGGGCAAAGGTTACCCTACTCAGTACGA | 0.732 |
| AATACAGGGTCATCGTAGGCCAGAATACGCACAG | 1.87 |
| TCTCGGAGGACGCGAAAGGTCAGAGCTCGACATC | 2.2 |
| TCTGCTAGGGCAACGATGGTCAGCTAATCTGCTA | -1.1 |
| CCTTACGGGTCACTCCAGGTTATAGCTTCGGAGT | 2.23 |
| TCTAGCAGGCCAGAGTGTCACTCAAGAGGTACGG | -0.804 |
| CCTTACGGGTCACTGACAGGTTACAGCATTTGGA | 2.85 |
| ATATGTAGGTTAGCTGGGGTCAGTCAGACTAGGC | 1.96 |
| CCTACTGGGCCTAAAAGGTCATTGATGCCGATAA | 2.99 |
| CCTAGTTGGTCAAGGTTACACACGCTATAGGTAC | 2.04 |
| ATCGAAAGGTCGACGAGGTGAGTTTACACCGTTT | 1.24 |
| TCGCCTAGGTCATTGGGCCAGTATAGTACGCATC | 1.52 |
| CCTTACGGGTCAAGGTTAGAGCACGGGTGGTACG | 2.42 |
| TAGCCTAGGTCAATCAGGGGCCAGTATAGAAAGC | 1.32 |
| TCCTATAGGTAAAAGGTGAAAGTCGGTGTGGTAA | 1.1 |

| Sequence | PBM binding z-score |
| --- | --- |
| ATATGGAGGTTACATCCGGGTCATTCAGGCTATG | 2.15 |
| TATACAGGGTCAAATGCCAGAGTACGAATGTCGA | 3.17 |
| TGAATGAGGTTAAAAGATCAGGGAACGTTGCAAA | 0.137 |
| TCTATTGGTTGATTAGGGCAACCGAAACAGCGGA | 1.38 |
| CCTTACGGGTCATGGTTATAGCACGGGTGGTACG | 1.58 |
| CCTAGTTGGTCAGGAGTTCACACACCGGATATGA | 2.47 |
| AATACAGGGTCTCTAGGCCAGAGTAGGTACGAAT | 0.115 |
| ACTAGCAGGCCTAGGGTCACTCAAGATTAGTCCG | 1.39 |
| TCTATTAGTTGATTAGGGCCACCGAAACAGCGGA | 0.28 |
| ACTAGTTGGTCAGGTGAGGTCACACACAATTCGG | 3.1 |
| ATACCAAGGTGATCGTGAGGTAGTTGATACTAAC | -0.0605 |
| CCTAGTTGGTCAAGGTCAAACACGCTATAGGTAC | 3.34 |
| TAGCCTAGGTCAGATCGGGCTAGTATACGCTATA | 0.037 |
| TAGCCTAGGTGATTCAGGGGCCAGTATAGAAAGC | -0.16 |
| TCATATAGGTAACTGCTAGGTGAAAGTCCGATCT | 1.15 |
| TCAGACAGGTTAAGGTAACTCAGGTACGCAGTCG | 1.1 |
| TCTCGGAGGACACGAAAGTCAGAGCTTTCCAGAG | -0.882 |
| AATCCAGGGTCACTAGGCCAGAGTAGGTACGAAT | 2.8 |
| CGAACGAGCGCATGAGTTGATAGCAAATGCCGAT | -2.16 |
| GTACAAAGGTGAATAGGTCGTTGATGAGTAGGCG | 2.64 |
